Screening data: PubChem, National Center for Advancing Translational Sciences (NCATS)
Most compounds without a hit are left out; they make up all but 15% or so of the library.
HCV inh: blocks hepatitis C virus. Huh7.5.1 HCVcc-Cre infection, luciferase reporter, 44 h. Potency, µM (series often up to 41.8 µM), for the others: at the top dose activity change, negative = inhibition, actives largely listed as inhibitors. 340,000 tested, 3.4% active. AID 651820; note: potency is the fitted concentration of half-maximal effect; % is set by controls: 0 for no effect and ±100 for the full control effect
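Infectious HCVcc-Cre (~0.5 moi) was added to cells just after compound, with cells seeded 4 h earlier at 1,000 per well. Luciferase activity after 44 h culture reported infection; substrate was incubated 15 min at room temperature before reading.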
SARS PLP yeast: blocks SARS-CoV papain-like protease in a yeast assay. S. cerevisiae expressing SARS-CoV PLpro, growth rescue. Potency, µM (series often up to 32.9 µM), without a hit: top-dose activity, positive = growth rescue, actives largely listed as activators. 330,000 tested, 0.19% active. AID 485353; calls by dose curve; note: potency is the fitted concentration of half-maximal effect; 0% is about no effect; nearly all actives have a fitted effect of over 55% in size
HCMV antiviral: human cytomegalovirus inhibition. HFF cells, HCMV-luciferase reporter, 72 h; active compounds read low. activity change, negative = inhibition, % at 57.5 µM. 410,000 tested, 4.5% active; in the data active = activity change below about -60%; inconclusive = no clear call, values can overlap the other calls; inactive = above about -39%; note: % is set by controls: 0 for no effect and ±100 for the full control effect
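Compounds were evaluated in HFFs infected with an HCMV luciferase reporter virus (MOI 1 PFU/cell). Luciferase in lysates collected 72 h post infection served as the replication measure.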
Sm TGR inh: S. mansoni TGR enzyme inhibition; AID 485364; 360,000 tested, 3% active; purified TGR, DTNB reduction, TNB absorbance 405 nm; Q962Y6; Potency, µM (titrated, usually from 114 µM), for inactives: at the top dose activity change, negative = inhibition, most hits filed as inhibitors; note: potency is the fitted concentration of half-maximal effect; % is set by controls: 0 for no effect and ±100 for the full control effect; nearly all actives have a fitted effect of over 60% in size
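TGR 20 nM + NADPH 100 uM (dispensed conc.), cpd preinc 15 min RT; start with NADPH (500 uM addition) then DTNB (15 mM addition). Kinetic TNB absorbance, 405 nm filter. Four-parameter Hill fit across titration.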
Pf growth 48h: P. falciparum growth inhibition at 48 hours (one generation); P. falciparum luciferase growth in erythrocytes, 48 h; Potency, µM (doses to about 28.7 µM), inactives show at the highest dose activity change, negative = inhibition, hits mostly inhibitors; 310,000 tested, 5.9% active; AID 504832; note: potency is the fitted concentration of half-maximal effect; % is set by controls: 0 for no effect and ±100 for the full control effect
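A one-generation exposure of luciferase-tagged malaria parasites in RPMI 1640/Albumax erythrocyte culture, 37 C and 5% CO2. Inhibition is inferred from decreased luminescence after adding detection reagent.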
Pf growth 96h: P. falciparum growth inhibition at 96 hours; Potency, µM (highest dose often 28.7 µM), without a hit: at the top dose activity change, negative = inhibition, actives largely listed as inhibitors; 320,000 tested, 6.9% active; P. falciparum luciferase reporter growth, 96 h; note: potency is the fitted concentration of half-maximal effect; % is set by controls: 0 for no effect and ±100 for the full control effect
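Cell-based qHTS: luciferase-tagged P. falciparum in erythrocytes (2% hematocrit, 0.05% parasitemia final) incubated with compounds for 96 hours, 37 C, 5% CO2; luciferase detection reagent then added and luminescence measured.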
* = called active by the depositor; ? = inconclusive; . = no result shown; ! = not active in a repeat; [ ] = remark or other dose. Unless noted, calls come from the whole dose curve; as a rule, active = well fitted curve in the direction sought with a large enough effect; inconclusive = small, poorly fitted or top-dose-only effect, or another doubt; inactive = no such curve, though single readings can be large; an effect the other way counts as inactive or inconclusive.

SMILES	HCV inh	SARS PLP yeast	HCMV antiviral	Sm TGR inh	Pf growth 48h	Pf growth 96h
CC(C)c1ccc(NC(=O)c2cccc3c2C(=O)N(C2CCCCC2)C3)cc1	.	.	4.7	8.1%	.	.
COc1ccc(Cl)cc1NC(=O)CSC1=Nc2ccccc2C2=NC(CC(=O)NCc3cccs3)C(=O)N12 (centres undefined)	.	.	22.8	0.7%	.	.
COc1ccc(Nc2c3c(nc4ccccc24)CCC3)cc1	?	-2.1%	-94.0*	16.1%	?	-27.7%
O=C(Nc1cccc(C(=O)O)c1)/C(=C\C=C\c1ccccc1)NC(=O)c1ccccc1	10.8%	0.2%	-104.4*	.	1.3%	?
Cc1nn2c(=O)cc(COC(=O)COc3ccccc3C)nc2s1	.	.	5.8	-1.0%	.	.
CC(=O)OCC(=O)[C@@]12OC3(CCCC3)O[C@@H]1C[C@H]1[C@@H]3CCC4=CC(=O)C=C[C@]4(C)[C@@]3(F)[C@@H](O)C[C@@]12C	-10.2%[8.37 µM]	-23.7%	27.7	0.0%	11.7µM*	10.4µM*
O=c1c([N+](=O)[O-])cc(C(F)(F)F)cn1Cc1c(Cl)cccc1Cl	-5.7%	5.5%	2.2	-3.4%	12.9%	111.9%
CN(C)CCCNc1c2c(nc3cc(-c4cccc(F)c4)nn13)CCC2	3.8%	-0.1%	169.2	6.4%	6.6%	-6.5%
CC(C)OCCCNC(=O)c1cc(-c2cccnc2)nc2ccccc12	-17.4%	0.3%	-8.5	3.8%	-1.7%	-4.2%
CC1CCN(CCc2nc3cc(NC(=O)COc4ccc(Cl)cc4)ccc3n2C)CC1	11.2µM*	-8.2%	?	2.6%	?	3.29µM*
CSCCC(C)N1CCC(Oc2ccc(C(=O)NCc3ccccn3)cc2)CC1 (centres undefined)	.	.	14.2	.	.	.
CCOC(=O)c1c(NC(=O)CSc2nnc(-c3cccc(C)c3)n2CC)sc(C(C)=O)c1C	3.55µM*	-7.3%	22.2	5.6%	11.3%	-23.3%
Cc1ccc(-n2ncc(C(=O)Nc3c(Cl)cccc3Cl)c2C2CCNCC2)cc1	.	.	?	9.7%	.	.
O=C(Nc1ccc(Oc2cccnc2)cc1)C1CCN(Cc2ccccc2)CC1	-27.3%	2.9%	-5.2	-17.1%	?	?
Cc1ccc(OC(=O)c2ccc(C)c(C)c2)cn1	8.1%	-19.1%	-27.6	1.9%	1.2%	?
Cc1ccc2[nH]c3c(N4CCCCCC4)ncnc3c2c1	3.16µM*	-7.3%	.	2.1%	2.62µM*	?
C[C@@H]1CN(C(=O)c2ccc(OC3CCN(S(=O)(=O)N(C)C)CC3)cc2)C[C@H](C)O1	19.2%	2.9%	-15.1	-23.7%	-11.0%	?
Nc1c2c(nc3sc4c(c13)CCCC4)CCCC2	?	-5.1%	-71.6*	.	?	133.1%
CCOc1ccc(Nc2ncnc3c2cnn3C)cc1	-9.9%	-2.9%	-19.8	16.9%	18.7%	-8.0%
COc1ccc(OCCCCN(C)Cc2ccccc2)cc1	3.2%	-0.5%	41.1	5.2%	1.1%	-27.6%
COc1ccc(OC)c(C2=Nn3c(nnc3-c3cccc(OC(C)C)c3)SC2)c1	10µM*	0.7%	-9.5	-25.8%	8.28µM*	?
Nc1c2c(nc3sc4c(c13)CCCC4)CCCCC2	?	-1.8%	56.5	-14.0%	82.6%	0.828µM*
O=C(N/N=C/C(Cl)=C/c1ccc([N+](=O)[O-])cc1)C(=O)Nc1ccc(C(=O)O)cc1	-20.2%	0.0%	?	?	11.7µM*	?
O=C(O)c1cc(-c2ccco2)nc2ccccc12	2.6%	19.7%	12.9	?	33.7%	0.4%
CCCOc1ccccc1NC(=O)CC1Nc2ccccc2NC1=O (centres undefined)	-27.8%	3.9%	8.0	-24.1%	9.28µM*	27.1%
SMILES	HCV inh	SARS PLP yeast	HCMV antiviral	Sm TGR inh	Pf growth 48h	Pf growth 96h
CCCCn1c(SCC(=O)NCc2ccco2)nc2cc(S(N)(=O)=O)ccc21	-22.5%	10.2%	-24.6	50.1µM*	-27.1%	.
CCOc1ccc(N2CC(c3nc4ccccc4n3CCOc3ccccc3)CC2=O)cc1 (centres undefined)	.	.	7.8	-8.0%	.	.
COC(=O)Cn1c(-c2ccc(OC)cc2)c(-c2ccc(OC)cc2)nnc1=O	1.9%	-2.0%	16.0	79.4µM*	14.3%	0.8%
CCn1nc(NC(=O)c2ccco2)c2cc3ccccc3nc21	?	-9.9%	26.2	2.6%[11.4 µM]	.	9.28µM*
COCCCNc1nc2c([nH]1)c(=O)[nH]c(=O)n2C	15.8%	1.2%	23.3	-7.4%	11.3%	0.0%
Cc1nc2c(-c3ccc(Cl)cc3)c(C)[nH]n2c(=O)c1Cc1ccccc1	?	-8.9%	-99.1*	6.1%	?	-11.9%
CCc1ccccc1NC(=O)Cn1nc(C)c2nn(-c3ccc(Cl)cc3)c(C)c2c1=O	.	.	53.7	0.6%	.	.
CC(=O)Nc1nc2ccccc2n1Cc1ccc(Cl)cc1	-17.5%	-0.9%	0.0	9.2%	2.94µM*	?
O=c1cc2c(c(-c3ccccc3)n1Cc1ccccc1)[C@@H](CCO)NC2	-19.5%	.	6.7	.	.	.
COC(=O)c1c(C)[nH]c2ccccc12	.	.	-14.9	.	.	.
Cc1ccc(S(=O)(=O)N2CCN(C(=O)C3CSC4(C)CCC(=O)N34)CC2)cc1C (centres undefined)	6.7%	-0.8%	?	-11.3%	-14.3%	2.3%
COc1ccc(-c2nc(CCNS(=O)(=O)c3ccc4c(c3)OCCO4)cs2)cc1	11.2µM*	-16.1%	-34.9	6.7%	-12.6%	?
Cc1ccc(N2C(=O)CC(Sc3nc4ccccc4o3)C2=O)cc1Cl (centres undefined)	10.7%	-30.3%	31.2	12.6µM*	32.0%	1.0%
Cc1cccc(-c2nnc(SCc3cc(=O)[nH]c4ccccc34)n2C)c1	10.6%	2.5%	3.9	-3.4%	13.1µM*	?
O=C(CCS(=O)(=O)c1ccc2c(c1)NC(=O)CS2)NCCc1ccc(Cl)cc1	1.9%	-2.2%	-32.6	?	-9.2%	?
